Several values for one entry are separate records, joined by “and”; a condition that tells them apart may be missing. Identical values can stand only once. This is part of a sample that, as a whole, favours compounds with a hit. Of some 79,000 tested, about 15% had one in any assay. More than one record can exist for a structure, and the calls need not agree. Activity calls are given as the source filed them. Cut-off read from the data, not from the text of the source: active = growth inhibition above about 70%; inactive = the rest.
How the values were obtained:
[1] = NCI Yeast Anticancer Drug Screen. Data for the rad52 strain (AID 147);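 note: 0% = growth of vehicle-treated control cultures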; conditions: S. cerevisiae rad52 mutant growth inhibition, stronger effect = higher value
Procedure, shortened: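 DNA repair-defective yeast; compound exposure; growth scored against vehicle controls.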

[2] = NCI Yeast Anticancer Drug Screen. Data for the wt1 strain (AID 149);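 note: 0% = growth of vehicle-treated wt1 cultures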; conditions: S. cerevisiae wt1 strain (SPY 50644) growth inhibition, stronger effect = higher value
Procedure, shortened: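 wt1 yeast, compound-treated; % growth inhibition vs vehicle control.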

[3] = NCI Yeast Anticancer Drug Screen. Data for the rad50EPP+ strain (AID 151);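 note: 0% = growth of vehicle-treated control cultures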; conditions: S. cerevisiae rad50 mutant strain, stronger effect = higher value
Procedure, shortened: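 rad50EPP+ yeast treated with test compounds. Readout: growth vs vehicle control.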

[4] = NCI Yeast Anticancer Drug Screen. Data for the mgt1 strain (AID 153); conditions: S. cerevisiae mgt1 mutant growth inhibition, stronger effect = higher value
Procedure, shortened: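 Growth inhibition relative to vehicle controls was scored for the mgt1 yeast strain after compound exposure.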

[5] = NCI Yeast Anticancer Drug Screen. Data for the rad50 strain (AID 155);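 note: 0% = growth of vehicle-only cultures of the same strain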; conditions: S. cerevisiae rad50 strain growth inhibition, stronger effect = higher value
Procedure, shortened: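 Genetically altered yeast (DNA repair pathway); compound treatment; growth inhibition vs vehicle ctrl.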

[6] = NCI Yeast Anticancer Drug Screen. Data for the mec2-1 strain (AID 157); conditions: S. cerevisiae mec2-1 strain, stronger effect = higher value
Procedure, shortened: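 Growth inhibition is read against vehicle-treated controls after compound exposure of the mec2-1 yeast strain, which is defective in DNA damage repair or cell cycle control.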

[7] = NCI Yeast Anticancer Drug Screen. Data for the rad14 strain (AID 159);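 note: 0% = growth of vehicle-treated control cultures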; conditions: S. cerevisiae rad14 strain growth inhibition, stronger effect = higher value
Procedure, shortened: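 Test compounds were applied to a repair-deficient yeast strain. Its growth was then compared with that of cultures given vehicle alone, and inhibition was expressed relative to those controls.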

[8] = NCI Yeast Anticancer Drug Screen. Data for the sgs1 mgt1 strain (AID 161);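 note: 0% = growth of cultures given vehicle only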; conditions: S. cerevisiae sgs1 mgt1 strain, stronger effect = higher value
Procedure, shortened: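 Compounds are added to genetically altered yeast, and growth is compared with cultures given vehicle alone to give percent inhibition.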

[9] = NCI Yeast Anticancer Drug Screen. Data for the cln2 rad14 strain (AID 165);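 note: 0% = growth equal to vehicle treated cultures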; conditions: S. cerevisiae cln2 rad14 strain, stronger effect = higher value
Procedure, shortened: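 Growth inhibition, relative to vehicle-treated controls, is the read-out. The test organism is a yeast strain with defined genetic alterations, cln2 rad14.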

[10] = NCI Yeast Anticancer Drug Screen. Data for the bub3 strain (AID 167); conditions: S. cerevisiae bub3 mutant strain, stronger effect = higher value
Procedure, shortened: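 Yeast carrying a defined mutation is treated with each compound, and growth is compared with that of vehicle-exposed cells to give inhibition.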

[11] = NCI Yeast Anticancer Drug Screen. Data for the wt2 strain (AID 169);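 note: 0% = growth of vehicle-treated yeast cultures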; conditions: S. cerevisiae wt2 strain growth inhibition, stronger effect = higher value
Procedure, shortened: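 Compound exposure of yeast; growth compared with vehicle controls; inhibition reported.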

[12] = NCI Yeast Anticancer Drug Screen. Data for the mlh1 strain (AID 171);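 note: 0% = growth of vehicle-treated control cultures of the same strain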; conditions: S. cerevisiae mlh1 strain growth inhibition, stronger effect = higher value
Procedure, shortened: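 Compounds are applied to a genetically altered yeast strain, and its growth is compared with that of vehicle-treated cultures to give percent inhibition.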

[13] = NCI Yeast Anticancer Drug Screen. Data for the sgs1 strain (AID 173);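 note: 0% = growth of vehicle-only control cultures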; conditions: S. cerevisiae sgs1 mutant, stronger effect = higher value
Procedure, shortened: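 Compounds applied to genetically altered yeast; growth compared with vehicle-treated cultures to give % inhibition.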

[14] = NCI Yeast Anticancer Drug Screen. Data for the mlh1 rad18 strain (AID 175); conditions: S. cerevisiae mlh1 rad18 strain growth inhibition, stronger effect = higher value
Procedure, shortened: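 Cells of a genetically altered yeast strain, deficient in DNA damage repair, were treated with compound. Their growth was then compared with that of vehicle-treated cultures to give inhibition.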

[15] = NCI Yeast Anticancer Drug Screen. Data for the rad18 strain (AID 177); conditions: S. cerevisiae rad18 mutant growth inhibition, stronger effect = higher value
Procedure, shortened: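 Compounds are applied to a repair-deficient yeast strain, and growth is compared with that of vehicle-treated cultures to give percent inhibition.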

[16] = at 5.0 µM (retest, dose inferred, filed as 0.5)
[17] = at 50.0 µM (retest, dose inferred, filed as 5.0)

Measured: growth inhibition

COc1ccc(/C=C/C(=O)c2ccccc2)cc1OC
17.4% (inactive) and 76.2% (active): [14]; at 50.0 µM
inactive: [1]; at 1.2 µM -42% | [1]; at 3.7 µM -42% | [1]; at 11.0 µM -30% | [1]; at 33.0 µM 19% | [2]; at 1.2 µM -2% | [2]; at 3.7 µM -15% | [2]; at 11.0 µM -2% | [2]; at 33.0 µM 28% | [3]; at 1.2 µM 16% | [3]; at 3.7 µM 11% | [3]; at 11.0 µM 28% | [3]; at 33.0 µM 27% | [4]; at 1.2 µM -3% | [4]; at 3.7 µM -30% | [4]; at 11.0 µM -24% | [4]; at 33.0 µM 55% | [5]; at 1.2 µM 12% | [5]; at 3.7 µM 1% | [5]; [16] 22% | [5]; at 11.0 µM -5% | [5]; at 33.0 µM 44% | [5]; [17] 48% | [6]; at 1.2 µM -6% | [6]; at 3.7 µM -12% | [6]; [16] -16% | [6]; at 11.0 µM -2% | [6]; at 33.0 µM 47% | [6]; [17] 59% | [7]; at 1.2 µM 3% | [7]; at 3.7 µM 5% | [7]; at 11.0 µM 14% | [7]; at 33.0 µM 46% | [8]; [16] 15% | [8]; [17] 54% | [9]; [16] 30% | [9]; [17] 34% | [9]; at 50.0 µM -16.2% and 58.3% | [10]; at 1.2 µM 4% | [10]; at 3.7 µM 14% | [10]; [16] 16% | [10]; at 11.0 µM -36% | [10]; at 33.0 µM 62% | [11]; at 1.2 µM -30% | [11]; at 3.7 µM -33% | [11]; at 11.0 µM -34% | [11]; at 33.0 µM 38% | [12]; at 1.2 µM 20% | [12]; at 3.7 µM 19% | [12]; at 11.0 µM 17% | [12]; at 33.0 µM 67% | [13]; at 1.2 µM -11% | [13]; at 3.7 µM -2% | [13]; at 11.0 µM 5% | [13]; at 33.0 µM 51% | [14]; [16] 3% | [15]; at 1.2 µM -12% | [15]; at 3.7 µM -20% | [15]; at 11.0 µM -8%
54% (inactive) and 84% (active): [6]; at 50.0 µM
67.5% (inactive) and 83.8% (active): [10]; at 50.0 µM
6.55% (inactive) and 84.3% (active): [5]; at 50.0 µM
active: [1]; at 100.0 µM 95% | [2]; at 100.0 µM 92% | [3]; at 100.0 µM 75% | [4]; at 100.0 µM 96% | [5]; at 100.0 µM 96% | [6]; at 100.0 µM 95% | [7]; at 100.0 µM 92% | [10]; [17] 88% | [10]; at 100.0 µM 95% | [11]; at 100.0 µM 95% | [12]; at 100.0 µM 95% | [13]; at 100.0 µM 96% | [14]; [17] 79% | [15]; at 33.0 µM 72% | [15]; at 100.0 µM 95%
51.9% (inactive) and 80.3% (active): [8]; at 50.0 µM

O=C(O)c1cc2ccc(Cl)cc2c(O)c1C1=CCCCC1
active: [1]; at 100.0 µM 78% | [2]; at 100.0 µM 73% | [4]; at 100.0 µM 84% | [5]; at 50.0 µM 74.3% | [5]; at 100.0 µM 76% | [7]; at 100.0 µM 75% | [8]; [17] 76% | [8]; at 50.0 µM 79.8% | [10]; at 100.0 µM 78% | [11]; at 100.0 µM 87% | [12]; at 100.0 µM 87% | [13]; at 100.0 µM 88% | [14]; [17] 74% | [15]; at 100.0 µM 81%
inactive: [1]; at 1.2 µM 6% | [1]; at 3.7 µM 8% | [1]; at 11.0 µM 26% | [1]; at 33.0 µM 46% | [2]; at 1.2 µM -10% | [2]; at 3.7 µM 2% | [2]; at 11.0 µM 6% | [2]; at 33.0 µM 28% | [3]; at 1.2 µM 8% | [3]; at 3.7 µM 8% | [3]; at 11.0 µM 13% | [3]; at 33.0 µM 13% | [3]; at 100.0 µM 33% | [4]; at 1.2 µM 7% | [4]; at 3.7 µM -15% | [4]; at 11.0 µM 1% | [4]; at 33.0 µM 42% | [5]; at 1.2 µM -7% | [5]; at 3.7 µM -5% | [5]; [16] 33% | [5]; at 11.0 µM 11% | [5]; at 33.0 µM 36% | [5]; [17] 58% | [6]; at 1.2 µM 22% | [6]; at 3.7 µM 18% | [6]; [16] -1% | [6]; at 11.0 µM 22% | [6]; at 33.0 µM 40% | [6]; [17] 58% | [6]; at 50.0 µM 69.1% | [6]; at 100.0 µM 69% | [7]; at 1.2 µM -6% | [7]; at 3.7 µM -10% | [7]; at 11.0 µM 9% | [7]; at 33.0 µM 30% | [8]; [16] 0% | [9]; [16] 12% | [9]; [17] 63% | [9]; at 50.0 µM 56.9% | [10]; at 1.2 µM 14% | [10]; at 3.7 µM -8% | [10]; [16] 26% | [10]; at 11.0 µM -5% | [10]; at 33.0 µM 32% | [10]; [17] 64% | [10]; at 50.0 µM 60.4% | [11]; at 1.2 µM 5% | [11]; at 3.7 µM 5% | [11]; at 11.0 µM 23% | [11]; at 33.0 µM 52% | [12]; at 1.2 µM 26% | [12]; at 3.7 µM 24% | [12]; at 11.0 µM 41% | [12]; at 33.0 µM 68% | [13]; at 1.2 µM 23% | [13]; at 3.7 µM 23% | [13]; at 11.0 µM 39% | [13]; at 33.0 µM 65% | [14]; [16] -7% | [14]; at 50.0 µM 62.4% | [15]; at 1.2 µM 22% | [15]; at 3.7 µM 21% | [15]; at 11.0 µM 25% | [15]; at 33.0 µM 52%

From PubChem BioAssay (NCI)
